# Screening results (PubChem)
# RORg inh – blocks mouse ROR gamma transcriptional activity. Drosophila S2 Gal4-RORgamma UAS-luciferase reporter, 20 h. Potency, µM (titrated, usually from 53.6 µM), for inactives: at the highest dose activity change, negative = inhibition, most hits filed as inhibitors. 310,000 compounds, 5.4% hits. AID 2551; note: % is set by controls: 0 for no effect and ±100 for the full control effect; nearly all actives have a fitted effect of over 60% in size
# Target sequence (P51450 whole entry, looked up, the tested form may be a part): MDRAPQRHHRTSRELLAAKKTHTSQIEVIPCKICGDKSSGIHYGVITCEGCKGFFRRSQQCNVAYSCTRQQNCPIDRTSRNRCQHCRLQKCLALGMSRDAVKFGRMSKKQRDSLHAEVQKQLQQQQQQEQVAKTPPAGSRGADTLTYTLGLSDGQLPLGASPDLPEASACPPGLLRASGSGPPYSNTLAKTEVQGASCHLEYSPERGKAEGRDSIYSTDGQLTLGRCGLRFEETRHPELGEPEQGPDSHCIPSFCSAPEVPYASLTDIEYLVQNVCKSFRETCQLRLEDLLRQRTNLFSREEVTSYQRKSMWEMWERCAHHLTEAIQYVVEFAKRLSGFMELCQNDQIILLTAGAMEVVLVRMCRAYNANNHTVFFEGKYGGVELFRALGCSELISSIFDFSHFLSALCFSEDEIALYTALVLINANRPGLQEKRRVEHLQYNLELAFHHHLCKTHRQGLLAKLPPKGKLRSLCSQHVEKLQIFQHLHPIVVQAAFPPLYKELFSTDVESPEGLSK
#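 In this cell-based reporter format, copper sulfate (700 uM final) drives Gal4–ROR gamma fusion expression from a metallothionein promoter in Drosophila Schneider cells; compounds preincubated 1 hr, reporter read after 20 hr at ambient temperature.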
# Gal4-VP16 FLuc – Gal4-VP16 reporter inhibition counter-screen | Drosophila S2 Gal4-VP16 UAS-luciferase, luminescence, 20 h | Potency, µM (titrated, usually from 53.6 µM), inactives show top-dose activity, negative = inhibition, actives largely listed as inhibitors | 310,000 compounds, 3.5% hits;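 note: Gal4-VP16 expression switched on by copper sulfate through the metallothionein promoter; % is set by controls: 0 for no effect and ±100 for the full control effect; nearly all actives have a fitted effect of over 50% in size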
# Mito fusion act – mitochondrial division inhibition or fusion activation. S. cerevisiae fusion-defective mutant growth rescue, CellTiterGlo 48 h. Potency, µM (top dose mostly 46.1 µM), for inactives: at the highest dose growth rescue (activation), actives largely listed as activators. 320,000 compounds, 0.23% hits; note: % of control where 0% means no effect; nearly all actives have a fitted effect of over 45% in size
#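 Temperature-sensitive fusion-defective S. cerevisiae (e.g. fzo1-1, mgm1-5) were grown with compound in YPEG medium (3% ethanol, 3% glycerol) for 48 hours at 37C. Growth rescue was measured as viability by CellTiterGlo luminescence after 10 minutes at ambient.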
# uPA surface inh – cell surface uPA generation inhibition. AID 540303. cell surface uPA generation assay, qHTS. 330,000 compounds, 0.31% hits. Potency, µM (highest dose often 38.3 µM), for inactives: at the top dose activity change, negative = inhibition, hits mostly inhibitors; active = well fitted inhibition curve with a large enough effect; inconclusive = small, poorly fitted or top-dose-only effect; inactive = no such curve, though single readings can be large or run the other way; tested in mouse RAW 264.7 cells; note: % is set by controls: 0 for no effect and ±100 for the full control effect; nearly all actives have a fitted effect of over 55% in size
# Integrin act MD – activates integrin-mediated alleviation for muscular dystrophy; alpha7betagal myoblasts, beta-gal FDG fluorescence, 48 h; Potency, µM (titrated, usually from 38.3 µM), inactives show top-dose activation, most hits filed as activators; 350,000 compounds, 0.064% hits;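 note: 100% = response of the positive control SU9516; nearly all actives have a fitted effect of over 60% in size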
#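 Alpha7betagal+/- myoblasts (passage 13) were plated 16-24 hr, then exposed to compounds (1:260 dilution of DMSO stock) for 48 hours at 37C. After MPER lysis, β-galactosidase reporter activity was read as FDG fluorescence (ex 480/em 540) after 30 minutes.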
# Chronic BCR inh – chronic active BCR signaling inhibition | ABC-DLBCL IkBa-CBG/CBR reporter, luminescence ratio, 4 h | 340,000 compounds, 0.05% hits | Potency, µM (top dose mostly 46.1 µM), without a hit: at the top dose activity change, negative = inhibition, hits mostly inhibitors | AID 493014; active = well fitted inhibition curve with a large enough effect in the signal ratio, with a control signal flat, not every such curve was filed as active; inconclusive = small, poorly fitted or top-dose-only effect, or effect the other way, or a change in a side signal; the % refers to the signal ratio;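 note: plate controls were basal doxycycline-induced cells for no effect and cells given 10 µM MG132 for full effect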
#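 TMD8 human ABC-DLBCL cells with doxycycline-inducible IκBα–green luciferase fusion and unfused red luciferase, in 0.5% FBS medium; compounds up to 46 uM, 4 h at 37C. Green/red luminescence ratio, filter-overlap corrected, fitted to concentration-response curves.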
# * marks the source's active call; other numbers are inactive results; ? = inconclusive; · = no result given; [ ] = remark or other dose. Compounds with a hit are over-represented: about 5.5% of the library has one in this group of screens. Unless noted, calls come from the whole dose curve; as a rule, active = well fitted curve in the direction sought with a large enough effect; inconclusive = small, poorly fitted or top-dose-only effect, or another doubt; inactive = no such curve, though single readings can be large; an effect the other way counts as inactive or inconclusive. Potency is the fitted concentration of half-maximal effect.
SMILES,RORg inh,Gal4-VP16 FLuc,Mito fusion act,uPA surface inh,Integrin act MD,Chronic BCR inh
COc1cc2c(cc1NC(=O)COC(=O)C1CC(=O)N(Cc3ccco3)C1)oc1ccccc12 (centres undefined),8.9µM*,7.9µM*,-3%,-5%,-10%,5%
CCCCc1ccc(NC(=O)C(=O)NCCN2CCN(Cc3ccc([N+](=O)[O-])cc3)CC2)cc1,?,-28%,-1%,3%,-39%,-3%
Cc1nc2ccccc2c(=O)n1NC(=O)c1ccc([N+](=O)[O-])cc1,0%,8%,-2%,4%,-8%,1%
COCCCNC(=S)N/N=C/c1ccc2c(c1)OCO2,5.6µM*,?,-7%,13%,-24%,?
CNC(=S)N/N=C/c1ccc(-c2cccc(C(=O)O)c2)o1,7.1µM*,?,-13%,1%,-41%,?
CC(C)CCN(C(=S)Nc1cccc(F)c1)C(C)c1cccs1 (centres undefined),20µM*,?,-6%,4%,-14%,8%
COc1ccc([C@H]2CC(=O)C=C(c3cccc(OC)c3OC)C2)cc1OC,·,·,13%,-5%,-24%,?
N#C/C(=C/c1ccc(N2CCOCC2)o1)c1nc2ccccc2[nH]1,-80%,?,14%,-15%,16%,?
CCOc1ccc(-c2nnc(NC(=O)CCCOc3cccc(C)c3)o2)cc1,6.3µM*,?,5%,3%,-29%,1%
Oc1cccc(/C=N/NC(=S)Nc2cccnc2)c1O,4.5µM*,5.6µM*,-5%,-2%,3%,?
CNC(=S)N1N=C(c2ccc(OC)cc2)CC1c1ccc(N(C)C)cc1 (centres undefined),13µM*,?,-4%,-10%,0%,3%
CCc1ccccc1NC(=S)N1CCN(c2ccccc2F)CC1,7.1µM*,?,?,1%,-12%,-19%
O=C(O)CCNC(=S)Nc1cccc(F)c1,-7%,0%,-1%,-1%,-14%,3%
CC1=NN(C(=O)c2ccc(Cn3nc(C)c([N+](=O)[O-])c3C)o2)C(O)(C(F)(F)F)C1 (centres undefined),2.5µM*,7.1µM*,-4%,4%,16%,-11%
CCOCCCNC(=O)c1ccc2c(=O)n(CCc3ccc(OC)c(OC)c3)c(=O)[nH]c2c1,·,·,·,·,·,-5%
C=CCOc1ccn(C)c(=O)n1,1%,3%,-2%,-5%,-4%,2%
Cc1nn(CCC(=O)NNC(=S)Nc2ccc(F)cc2)c(C)c1Br,0.89µM*,?,-1%,6%,-7%,?
Cc1ccc(-n2ncc3c(NCc4cccnc4)ncnc32)c(C)c1,?,18µM*,6%,-3%,-37%,?
O=C(CSCc1ccccc1Cl)Nc1ccc(C(=O)O)cc1,5%,15%,4%,-1%,-18%,?
CCc1ccc(S(=O)(=O)/N=C2\C=C(Nc3cccc(C(=O)O)c3)C(=O)c3ccccc32)cc1,11µM*,?,-13%,-5%,25%,?
O=C(NC(=S)Nc1ccccc1N1CCN(C(=O)c2ccccc2)CC1)c1cccs1,-21%,-7%,1%,14%,-15%,14%
NC(=S)NN=C1C2CC3CC(C2)CC1C3,2µM*,?,-13%,3%,-14%,?
Cc1cccc(NC(=O)CCn2nc(-c3ccccc3)c3ccccc3c2=O)c1,·,·,3%,·,·,?
CC(=O)c1c(C)[nH]c(C(=O)Nc2ccc(F)c(F)c2F)c1C,10%,24%,9%,-6%,?,9%
O=C(N/N=C/c1ccccn1)c1ccc(NC(=O)c2ccccc2Cl)cc1,-19%,2%,2%,-3%,-15%,?
SMILES,RORg inh,Gal4-VP16 FLuc,Mito fusion act,uPA surface inh,Integrin act MD,Chronic BCR inh
COCCCNC(=S)N/N=C/c1ccc(O)cc1,13µM*,-11%,-2%,-20%,?,-7%
CN(C)c1ccc(/C=C2\C(=O)Nc3ccccc32)c2ccccc12,19%,-7%,·,·,·,·
CCCC(C)NC(=S)NC(=O)c1cc(S(=O)(=O)N2CCOCC2)ccc1C (centres undefined),?,?,0%,0%,-15%,-6%
S=c1nc(-c2csc3c2CCCC3)[nH][nH]1,4µM*,11µM*,8%,-10%,13%,3%
CC(C)(C)OC(=O)N/N=C/c1cc(N=Nc2ccccc2)ccc1O,4µM*,5.6µM*,1%,2%,-34%,-1%
ClC(Cl)(Cl)c1nc2ccccc2n2nncc12,?,-1%,13µM*,-13%,-58%,?
Cc1ccc(O)c(NC(=S)NC(=O)/C=C/c2ccco2)c1,7.9µM*,?,1%,-14%,-34%,?
Cc1ccc(SC/C(O)=C(\C#N)c2nc3ccccc3n2C)cc1,7.9µM*,6.3µM*,6%,-2%,13%,-10%
Cc1nn(C)cc1S(=O)(=O)NCc1ccc2c(c1)OCO2,-13%,-2%,2%,4%,-6%,0%
CCN(CCCCO)c1nc(C)nc2c1c(C)c(C)n2-c1c(C)cc(C)cc1C,11µM*,?,·,·,·,·
NC(=O)[C@@H]1CSSCCC(=O)N[C@@H](CCCCN=C(N)N)C(=O)NCC(=O)N[C@@H](CC(=O)O)C(=O)N[C@@H](Cc2c[nH]c3ccccc23)C(=O)N2CCC[C@H]2C(=O)N1,22%,2%,·,·,·,·
CC1(CCc2ccccc2)NC(=S)N(c2ccccc2)N1 (centres undefined),?,20µM*,19%,-4%,20%,5%
O=C(NC1(C(F)(F)F)C(=O)Nc2c1c(=O)[nH]c(=O)n2-c1ccccc1)c1ccccc1Cl (centres undefined),·,·,·,·,·,6%
COc1ccc(/C=C\C(=O)Nc2ccccc2C(=O)O)cc1OC,?,1.1µM*,·,·,·,·
COc1ccc(Nc2nc3ccc(Cl)cc3nc2-n2nc(C)cc2C)cc1,·,·,·,·,·,-6%
Cc1cc(N(CCO)CCO)nc(-n2nc(C)cc2C)n1,-30%,10%,15%,0%,-5%,2%
O=C(/C=C/c1ccccc1Cl)NCCCn1ccnc1,7%,-10%,0%,0%,-16%,1%
COC(=O)c1cccc2c1-c1ccccc1/C2=N\NC(N)=O,-34%,-9%,10%,-4%,21%,?
Cc1ccsc1/C=N/Nc1nc(=O)[nH]nc1C,5.6µM*,10µM*,7%,-11%,-39%,-21%
O=C(CNC(=O)c1ccccc1O)N/N=C/c1cc(Br)ccc1OC(=O)/C=C/c1ccco1,5.6µM*,-7%,-6%,-5%,1%,?
Cc1cccc(-n2cc[nH]c2=S)c1,7.9µM*,?,-9%,4%,-16%,-2%
CCN(CC)c1ccc(C=Nc2ccc(C#N)cc2)c(O)c1,-2%,1%,-2%,-6%,4%,2%
Cc1noc(C)c1-c1nc(NC2CCNCC2)c2ccccc2n1,-25%,-13%,·,·,·,·
CCOc1ccc(NC(=O)c2c(NCc3ccc(C)o3)sc3c2CCCCC3)cc1,·,·,·,·,·,-7%
